Test results taken from the supplement of paper PMC6555819.

System: THRa homodimer (NR concentration 90 nM)
Assay: PBM binding z-score (relative to random genomic background probes); higher = stronger binding; sequences stand for … in GC…GCGATTGACAGCGTAGAATGAAGG
How it was run: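 Random background probes are the reference for binding z-scores. These scores derive from regression-normalized fluorescence on custom Agilent 4×180K protein-binding microarrays incubated 1 h with ligand-free nuclear receptor dimers. Binding was detected with antibodies against each partner (one per run).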

Sequence	PBM binding z-score
TCTAGCAGGCCAGAGGTTCACTCAAGAGGTACGG	-0.939
TCTTGTAAATCAGCAGGTTAAGAAAGCTGGCCAA	-0.393
TCTAGCAGGCCAGAGAGTCACTCAAGAGGTACGG	-1.31
CCTACTGGGCCGCGAAAGGTCATTGATTCAGTGA	0.433
CAAACTAGGTCAAGAGGTCAATGTCCGCTTCCCG	2.55
AGAACGAGGGGAATGAGTTGATAGCACGGGTGGC	-0.151
CTACCAAGGTGAACAAGGTCCTTGATTACTATTC	1.03
CCTACTGGGCCATCACGTCATTGATATCAACGTT	0.107
TCTCGGAGGACACGAAAGGTCAGAGCGCGACATC	1.12
ATATGTAGGTTAAGGGTCATTCAGGTTGGTTCGC	2.05
TCTCGGAGGACACGAAAGGTCAGCGCTCGACATC	1.76
CGAACTCGGTCAGAACAGGACAGTGAAGGATGAT	-0.368
GCGACTGGGACAAAGCAGGTTACCATAAGGTTGG	0.162
ATCGAAAGGTCGACGAGGTGAGTACACACCGTTT	1.06
TCGAGTAGGTTAGTCGGGGCCTTCAGCCAACATA	-0.433
CCTACTGGGCCAAAGGTCGTTGATTCCAATGCTC	0.0932
ATCTCTAGGTAACAAGCTCAGTGAAAGAGAGGAC	0.56
TCTTGTAGATCAACAGAGGTTAAGAAAGTGCGCT	-0.186
